Measured values: PubChem BioAssay
Unmarked numbers belong to inactive results.

Assay: growth effects on S. cerevisiae YJM789 – YJM789 clinical isolate, OD600, 24 h, basal, primary screen (AID 1089);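 note: growth of clinical yeast isolate S. cerevisiae YJM 789 seeded 1000 cells per well; test concentration not given here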
Conditions: higher = more signal, called active from +8 up or from −8 down

Compound	z-score
C=CCOC(=O)[C@H]1[C@@H]2C(=O)O[C@@H](c3ccccc3)[C@@H](c3ccccc3)N2[C@@H](c2ccc(OCCOC(=O)[C@@H]3C[C@@H]4C(=O)N5CCC[C@H]5C(=O)N4[C@@H]3c3ccc(O)cc3)cc2)[C@]12C(=O)Nc1ccccc12	0.821
CC(C)OC(=O)CC(=O)CC(O)c1ccc(C#N)cc1 (stereo unspecified)	-2.05
O=C(OCCF)C1=CCC(c2cccc(Cl)c2)O1 (stereo unspecified)	-3.17
[N-]=[N+]=NCc1ccccc1[C@@H]1OC(c2ccc(OCCCO)cc2)=N[C@]1(Cc1ccccc1N=[N+]=[N-])C(=O)NCc1ccccc1	1.1
COc1ccc(C(O)C2C=CC3C(=O)N(c4ccccc4)C(=O)C3N2Nc2ccc([N+](=O)[O-])cc2)cc1OCc1ccccc1 (stereo unspecified)	-0.225
Cc1ccccc1C(O)C1C=CC2C(=O)N(C)C(=O)C2N1N1CCCCC1 (stereo unspecified)	0.299
COCCOC(=O)N1C(=O)[C@@]2(c3cc(C#CCNC(N)=O)ccc31)[C@H](c1ccccc1OCCO)N1[C@H](c3ccccc3)[C@H](c3ccccc3)OC(=O)[C@H]1[C@@H]2C(N)=O	1.86
O=C1C2C=CC(C(O)c3cccs3)N(Nc3ccccc3F)C2C(=O)N1c1ccccc1 (stereo unspecified)	-0.471
COC(=O)C1=CC(CCCO)=CC(C2CC2)N(Cc2sc3ccccc3c2Cl)C=C1C(=O)OC (stereo unspecified)	0.258
COCCOC(=O)N1C(=O)[C@@]2(c3cc(C#Cc4ccc(OC)cc4)ccc31)[C@H](C(=O)N1CCN(c3ncccn3)CC1)[C@H]1C(=O)O[C@H](c3ccccc3)[C@H](c3ccccc3)N1[C@@H]2c1ccc(O)cc1	-1.94
CN(C)C(=O)[C@]1(CCC(=O)OC(C)(C)C)N=C(c2ccc(OCCCO)cc2)O[C@@H]1c1ccccc1N=[N+]=[N-]	1.1
C=CCC(OC(C)=O)[C@@H]1[C@@H](N(Cc2cc3ccccc3o2)C(=O)c2ccc(C)cc2)c2cc(OCCCO)ccc2N1C(=O)c1ccc2ccccc2c1 (stereo partly specified)	-0.44
COC(=O)[C@@]1(Cc2ccc(OC)cc2)[C@H]2c3cc(C(=O)N4CCCC4)n(Cc4ccccn4)c3C[C@H]2CN1C(=O)c1ccccc1	0.627
Cc1ccc(S[C@]2(C(=O)NCc3ccccc3)CC(=O)N(Cc3ccccc3Cl)[C@@H]2c2ccc(CO)cc2I)cc1	-3.68
COc1ccc([Si](C)(C)[C@@H]2[C@@H](CCn3cc([C@H](O)c4ccccc4)nn3)O[C@]3(C(=O)N(Cc4cccc(N5CCOC5=O)c4)c4ccccc43)[C@H]2C)cc1	1.56
CCN(CC)c1ccc(N2CC=CC34O[C@@H]5/C=C\CCCOC(=O)C5[C@H]3C(=O)N(C(CO)C(C)C)[C@@H]4C2=O)cc1 (stereo partly specified)	0.803
Cc1ccc(S[C@]2(C(=O)NC3CC3)CC(=O)N(Cc3ccccc3)[C@@H]2c2ccc(CO)cc2)cc1	-0.592
O=C1OCCC/C=C\[C@H]2OC34C=CCN(Cn5nnc6ccccc65)C(=O)[C@H]3N(CCCCCO)C(=O)[C@@H]4C12 (stereo partly specified)	-0.401

Compound	z-score
CCN(CC)c1ccc(N2CC=CC34O[C@@H]5C=CCCOC(=O)C5[C@H]3C(=O)N(CCCCCO)[C@@H]4C2=O)cc1 (stereo partly specified)	-0.847
O=C1O[C@@H](c2ccccc2)[C@@H](c2ccccc2)N2[C@@H](c3ccccc3OCCO)[C@]3(C(=O)Nc4ccc(C#CC5(O)CCCCCC5)cc43)[C@@H](C(=O)Nc3nc4ccccc4s3)[C@H]12	1.39
CCOC(=O)C1=C[C@@H](C(C)C)N(S(=O)(=O)c2ccc(C)cc2)[C@H]1c1ccc(C(C)C)cc1	0.129
C=CCC(OC(C)=O)[C@@H]1[C@@H](N(Cc2cccc3ccccc23)C(=O)c2cccc3ccccc23)c2cc(OCCCO)ccc2N1C(=O)c1ccc2ccccc2n1 (stereo partly specified)	-1.03
[N-]=[N+]=NCc1ccccc1C[C@]1(C(=O)NCCN2CCOCC2)N=C(c2ccc(OCCCO)cc2)O[C@H]1c1ccccc1N=[N+]=[N-]	-0.886
CC1=C2[C@@H](CCc3ccccc3)OB(O)C[C@@H]2n2c(=O)n(-c3ccccc3)c(=O)n2C1	-0.237
COc1cc2c(cc1OC)CN(C(=O)[C@@H]1[C@H]3C(=O)O[C@H](c4ccccc4)[C@H](c4ccccc4)N3[C@H](c3ccccc3OCCO)[C@@]13C(=O)Nc1ccc(C#CCNC(N)=O)cc13)CC2	0.443
C=C[C@H](C)[C@@H](O)c1ccc(O)c2ccccc12	-0.968
O=C1O[C@H](c2ccccc2)[C@H](c2ccccc2)N2[C@H]1[C@@H](C(=O)O)[C@]1(C(=O)Nc3ccc(C#CC4(O)CCCCCC4)cc31)[C@H]2c1ccc(OCCO)cc1	2.28
CC(=CC1CCCCC1)[C@@H](NC(=O)c1ccc(C(F)(F)F)cc1)c1ccc(-c2ccccc2)cc1	0.537
CN1C(=O)C2C(C1=O)C1C=C(CCCO)C2C(c2cccs2)N1C (stereo unspecified)	-0.68
CC(C)NC(=O)[C@@]1(Cc2ccccc2I)c2ccccc2C(=O)N(Cc2ccccc2)[C@H]1c1ccc(CO)cc1	-0.805
C=C(COC)C(=O)CC[C@H](OC(C)=O)c1cccc(OCCO)c1	0.513
[N-]=[N+]=NCc1ccccc1[C@H]1OC(c2ccc(OCCCO)cc2)=N[C@@]1(CCS(=O)(=O)c1ccccc1)C(=O)N1CCOCC1	0.0373
COC(=O)[C@@]1(Cc2ccc(OC)cc2)[C@H]2c3cc(C(=O)N4CCCC4)n(CCc4c[nH]c5cc(F)ccc45)c3C[C@H]2CN1C(=O)c1ccccc1	0.548
CC(C)CNC(=O)[C@@H]1c2ccccc2C(=O)N(Cc2cc(C(F)(F)F)cc(C(F)(F)F)c2)[C@H]1c1ccc(CO)cc1	0.976
[N-]=[N+]=NCc1ccccc1[C@@H]1OC(c2ccc(OCCCO)cc2)=N[C@]1(Cc1ccccc1)C(=O)N1CCCCC1	-0.202
CC(=O)C1=CCC(c2ccccc2)N(S(=O)(=O)c2ccc(C)cc2)C1 (stereo unspecified)	-1.31
